Hits are enriched below; roughly 11% of the tested compounds scored in any of these assays.
FLuc inh: Photinus pyralis luciferase inhibition; P08659; purified P. pyralis luciferase, luminescence, biochemical; Potency, µM (highest dose often 115 µM), actives largely listed as inhibitors; hit rate 2.5% among 76,000; AID 1347043; note: nearly all actives have a fitted effect of over 65% in size
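FLuc 10nM, D-luciferin 10uM, ATP 10uM, Mg acetate 10mM, Tris acetate pH 7.5, Tween/BSA; cpd qHTS; enzyme added last; CCD luminescence.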
NPR1 antag: antagonists of human natriuretic peptide receptor Npr1 | P16066 | HEK293 hNpr1 GloSensor cGMP, ANP-stimulated luminescence | Potency, µM (doses to about 46.3 µM), for the others: top-dose activity change, negative = inhibition, most hits filed as inhibitors | hit rate 1.6% among 76,000; calls by dose curve; note: nearly all actives have a fitted effect of over 60% in size
Target sequence (P16066 whole entry, looked up): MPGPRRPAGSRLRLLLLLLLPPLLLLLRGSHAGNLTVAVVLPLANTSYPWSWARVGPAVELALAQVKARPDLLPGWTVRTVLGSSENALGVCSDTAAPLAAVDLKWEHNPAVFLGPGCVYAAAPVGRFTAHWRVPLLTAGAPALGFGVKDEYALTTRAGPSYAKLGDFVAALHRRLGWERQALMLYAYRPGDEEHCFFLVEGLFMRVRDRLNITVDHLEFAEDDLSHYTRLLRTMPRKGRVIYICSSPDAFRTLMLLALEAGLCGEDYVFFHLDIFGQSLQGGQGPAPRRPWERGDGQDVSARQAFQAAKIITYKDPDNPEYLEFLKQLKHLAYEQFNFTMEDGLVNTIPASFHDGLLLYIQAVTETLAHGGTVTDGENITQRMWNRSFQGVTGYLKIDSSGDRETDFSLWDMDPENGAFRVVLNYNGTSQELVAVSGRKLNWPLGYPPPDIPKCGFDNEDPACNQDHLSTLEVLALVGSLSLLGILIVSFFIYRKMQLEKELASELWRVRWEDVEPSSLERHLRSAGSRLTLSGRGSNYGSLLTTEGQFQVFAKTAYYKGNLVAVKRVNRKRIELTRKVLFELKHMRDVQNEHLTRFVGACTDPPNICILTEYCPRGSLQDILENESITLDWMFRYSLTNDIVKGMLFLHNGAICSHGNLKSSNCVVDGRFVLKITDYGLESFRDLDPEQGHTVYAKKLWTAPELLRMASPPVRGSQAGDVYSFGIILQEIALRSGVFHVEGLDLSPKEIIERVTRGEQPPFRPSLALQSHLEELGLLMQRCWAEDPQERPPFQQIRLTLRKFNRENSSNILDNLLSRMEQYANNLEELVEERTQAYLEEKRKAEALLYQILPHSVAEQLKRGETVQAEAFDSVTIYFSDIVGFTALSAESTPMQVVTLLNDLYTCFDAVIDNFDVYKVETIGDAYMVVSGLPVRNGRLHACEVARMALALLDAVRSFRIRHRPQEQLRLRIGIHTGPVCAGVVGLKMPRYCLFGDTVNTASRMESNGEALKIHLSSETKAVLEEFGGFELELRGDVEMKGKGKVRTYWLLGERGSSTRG
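Compound pre-incubated 30 min at room temperature on GloSensor-loaded HEK293 cells stably carrying hNpr1 and the pGS-40F cGMP biosensor. Stimulation uses hNppA at 0.1 nM final; luminescence is taken at baseline and 20 min post-agonist.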
3T3 cytotox: cytotoxic compounds in NIH 3T3 cells. NIH 3T3 viability, CellTiter-Glo ATP luminescence, 48-72 h. Potency, µM (highest dose often 96.7 µM), for the others: at the highest dose activity change, negative = cytotoxicity, actives largely listed as inhibitors. AID 1345082. hit rate 4.3% among 94,000; note: nearly all actives have a fitted effect of over 55% in size
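NIH 3T3 cells at 400 cells/well received 23 nL of compound by pintool and were incubated 48 or 72 h at 37 °C. Viability was read as ATP-coupled CellTiter-Glo luminescence.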
HEK cytotox: kills HEK 293 cells; HEK 293 viability, ATP luminescence (CellTiter-Glo), 48-72 h; Potency, µM (series often up to 115 µM), inactives show at the highest dose activity change, negative = cytotoxicity, actives largely listed as inhibitors; hit rate 6.6% among 94,000; AID 1345083; note: nearly all actives have a fitted effect of over 60% in size
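Cytotoxicity was scored by loss of ATP-coupled luminescence (CellTiter-Glo) in HEK 293 cells. Compound treatment ran 48 or 72 hr at 37 degree Celsius, 5% CO2, 95% humidity.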
Active calls of the source: *; i = inactive; ? = inconclusive; · = no result shown; [ ] = dose if it differs, or a comment. Unless noted, calls come from the whole dose curve; as a rule, active = well fitted curve in the direction sought with a large enough effect; inconclusive = small, poorly fitted or top-dose-only effect, or another doubt; inactive = no such curve, though single readings can be large; an effect the other way counts as inactive or inconclusive. % is set by controls: 0 for no effect and ±100 for the full control effect; potency is the fitted concentration of half-maximal effect.

SMILES	FLuc inh	NPR1 antag	3T3 cytotox	HEK cytotox
CC(C)(C)CC(=O)Nc1nc2c(s1)C[C@@H]1[C@](C)(CO)[C@H](O)CC[C@@]1(C)[C@@H]2CC(=O)NC1CCCCC1	i	-1%	79µM*	?
Cc1cc2nc3n(c(=O)c2n1CC(=O)NC1CCC(C)CC1)CCCCC3 (stereo unspecified)	i	-6%	?	1%
COc1ccc(NC(=O)O[C@@H]2CO[C@H]3[C@@H]2OC[C@@H]3Nc2nccc(-c3cccc(C#N)c3)n2)cc1	i	-1%	-14%	-26%
CC(C)c1noc([C@@H]2Cc3nc[nH]c3CN2Cc2ccc(F)cc2)n1	i	-15%[70.6 µM]	?	?
O=C(c1ccccc1Cl)N1CCN(C(=O)c2nc3cccnc3n(C3CC3)c2=O)CC1	·	·	-6%	-6%
CCc1nc2c(c(-c3ccc(OC)cc3)n1)CN(C(=O)c1ccc3c(c1)OCO3)CC2	·	·	40µM*	-7%
COc1ccc(C(=O)Nc2ccc([C@H]3OCC(=O)N(Cc4ccc(F)cc4)[C@@H]3CO)cc2)cc1	45µM*	-2%	-12%	?
Cc1cc(C)cc(-c2ccc(CN3CCCC(N[S+](=O)([O-])c4cccc(C(F)(F)F)c4)C3)cc2)c1 (stereo unspecified)	·	·	32µM*	?
Cc1ccccc1C(=O)N1CCCC2(CNc3ncccc3[S+](=O)([O-])N2)C1 (stereo unspecified)	·	·	-13%	-18%
COc1ncc(-c2cc(C(=O)NCc3cccnc3)c3c(c2)N(C)CCO3)cn1	i	-6%[70.6 µM]	45µM*	-12%[172 µM]
COc1cccc(S(=O)(=O)N2CCC(N(C(C)=O)C3CCOCC3)CC2)c1	·	·	?	-14%
CC(=O)Nc1cccc(-c2n[nH]c3c2CC(=O)N(Cc2ccccc2)C3)c1	i	-26%[70.6 µM]	?	100µM*
Clc1cccc(-c2cnc([C@@H]3COCCN3Cc3ncc[nH]3)[nH]2)c1	i	1%[70.6 µM]	-1%[138 µM]	-10%[172 µM]
CC1=C[C@@H](CNS(C)(=O)=O)[C@H](C(C)C)C[C@H]1Cc1nc2ccc(Cl)cc2[nH]1	i	?	?	100µM*
Cc1noc(C)c1S(=O)(=O)N1CCOc2ccc(CN3CCOCC3)cc2C1	·	·	-35%	-12%
O=C(CCC1CCN(C(=O)[C@H]2C[C@@H]3C=C[C@H]2C3)CC1)N1CCC(Cc2ccccc2)CC1	i	?	?	45µM*
CCC(C)(C)C(=O)N1CCC2(CC1)CC(N(Cc1ccc(F)cc1)C1CC1)CCO2 (stereo unspecified)	i	-8%	?	45µM*
COc1ccccc1CN1CCNc2cc(Nc3ccccc3)ncc2C1	?	-20%[70.6 µM]	35µM*	35µM*
O=C(NC1CCCN(c2cc(-c3ccc(F)cc3)[nH]n2)C1)c1cccnc1 (stereo unspecified)	?	-6%	-18%	?
COc1cccc(N2C(=O)NC(=NC3CCCCC3)C23CCCN(CCC(C)C)C3)c1 (stereo unspecified)	·	·	?	40µM*
CC(C)C[C@@H]1N[C@H](C(=O)O)Cc2cn(Cc3ccncc3)c3cccc1c23	i	5%	-17%	-28%
COc1ccccc1-n1c(=O)c(C(=O)NC2CC2)nc2cccnc21	·	·	-20%[138 µM]	-9%[172 µM]
CN(Cc1ccc(F)cc1)C1CCCc2ccccc21 (stereo unspecified)	i	1%[70.6 µM]	2%[138 µM]	-10%[172 µM]
CCC1c2nccn2CCCN1C(=O)COc1ccc(F)cc1 (stereo unspecified)	i	-2%	-6%	5%
COCCCNc1cc(-c2cccc(C(F)(F)F)c2)nc2c(C)noc12	i	-16%[70.6 µM]	?	79µM*
SMILES	FLuc inh	NPR1 antag	3T3 cytotox	HEK cytotox
Cc1cc(NC(=O)c2ccc3c(c2)OCCN(C2CCC2)C3)ccc1F	22µM*	-24%[70.6 µM]	?	?
COc1ccc(CCNC(=O)c2cc3c(=O)[nH]c(C)cn3n2)cc1OC	i	7%	-13%	1%
O=C(NC1CCCCC1)c1nc2cccnc2n(CCc2ccccc2)c1=O	·	·	-25%	?
CC(=O)N(C1CC1)C1CCOC2(CCN(C(=O)CCCc3ccccc3)CC2)C1 (stereo unspecified)	28µM*	2%	-21%	?
Cc1cc(C(=O)N2CCCCCC2c2nnc(-c3ccccc3)o2)n(C)n1 (stereo unspecified)	i	3%	-22%	?
COc1cccc(C(=O)NC(C(=O)N2CCCCC2)C2CCN(C(=O)c3ccc(Cl)cc3)CC2)c1 (stereo unspecified)	i	-12%	-20%	?
COc1ccccc1-c1cccc(C(=O)N2CCN([S+](=O)([O-])c3cccs3)CC2)c1	·	·	?	20µM*
NC(=O)Cc1c[nH]c2ncc(-c3ccc(F)cc3)cc12	?	1%[70.6 µM]	?	-7%[230 µM]
O=C(Cc1c[nH]c2ncc(-c3ccccc3)cc12)Nc1ccc(C(F)(F)F)cc1	i	-7%[70.6 µM]	?	63µM*
Cc1ccsc1-c1[nH]nc2ncc(-c3cccc(CO)c3)nc12	?	-6%[70.6 µM]	?	79µM*
COc1ccc(-c2cnc3n[nH]c(-c4ccccc4C)c3n2)cn1	i	-9%[70.6 µM]	?	32µM*
COCc1ccc2c(c1)c(OC(C)(C)C(=O)NCCN1CCOCC1)nn2Cc1cccnc1	i	5%	?	-2%
O=C(c1cc2n(n1)CC(c1ccc(Cl)cc1)OC2)N1CCCCC1 (stereo unspecified)	i	-25%	40µM*	?
O=C1CCN(C2CCCC2)CCCC(c2nc(-c3cccnc3)no2)CCN1 (stereo unspecified)	i	2%	-2%	i
Cc1ccc(-c2cn3c(n2)CO[C@@H](CNCc2ccc(Cl)cc2)C3)cc1	?	?	45µM*	56µM*
COc1ccc2nc([C@H]3CCN(Cc4ccc(C(=O)O)cc4)C3)[nH]c2c1	?	6%[70.6 µM]	-5%[174 µM]	-2%[172 µM]
Cc1ccc(Nc2ccnc(N3CCC(N[S+](=O)([O-])c4cccs4)CC3)n2)cc1	·	·	35µM*	22µM*
COc1ccc(-c2cn3c(n2)CO[C@@H](CNCc2ccc(OC(F)(F)F)cc2)C3)cc1	?	?	?	45µM*
COc1cccc(C(O)c2nc(C(=O)Nc3ccc4c(c3)OCC(=O)N4)c(C)o2)c1 (stereo unspecified)	?	-3%[70.6 µM]	?	?
CN(C(=O)c1ccccc1)C1CCCc2ccccc21 (stereo unspecified)	i	0%[70.6 µM]	?	?
O=C(NCc1c[nH]c2ncccc12)c1ccc2c(c1)OCO2	?	5%[70.6 µM]	-12%[138 µM]	-10%[172 µM]
Cc1nc(-c2ccccc2)n(CC(=O)Nc2cccc(Cl)c2)c(=O)c1CCO	i	?	?	25µM*
O=C(NC1CCN(c2ccc3nnc(C4CC4)n3n2)C1)c1cccc(Cl)c1 (stereo unspecified)	·	·	-13%	2%
O=C1[C@@H]2C[C@@H](CN2C(=O)c2ccccn2)Oc2ccccc2N1Cc1ccc(OC(F)(F)F)cc1	i	4%	-19%	?
CN(CC1CCOCC1)C(=O)CCCc1ccccc1	40µM*	-1%	-5%	2%
Cc1ccccc1-c1[nH]nc2ncc(-c3ccc(F)cc3)nc12	22µM*	-15%[70.6 µM]	?	45µM*
